# The list is not random: actives were taken first. Their share in the collection is about 6.6%.
# CSC inhib = cancer stem cell viability inhibitors, primary screen, luminescence. cancer stem cell-like cells viability. inhibition, % at 7.5 µM. actives 1.1% (n = 300,000). AID 2717, 2010; in the data active = inhibition above about 75%; tested in HMLE shEcad cells
# Mdm2 MdmX PPI = inhibitors of human Mdm2-MdmX association, primary screen, cell-based, luminescence, split luciferase, SaOS-2, uHTS; AID 485346, 2010; Protein Mdm4 (Homo sapiens) + E3 ubiquitin-protein ligase Mdm2 (Homo sapiens), …; inhibition, % at 8 µM; SaOS-2 split-luciferase Mdm2/MdmX complementation; actives 3% (n = 330,000);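 active = inhibition of at least 50% at 8 µM in the primary screen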
# Target sequence (O15151 whole entry, looked up): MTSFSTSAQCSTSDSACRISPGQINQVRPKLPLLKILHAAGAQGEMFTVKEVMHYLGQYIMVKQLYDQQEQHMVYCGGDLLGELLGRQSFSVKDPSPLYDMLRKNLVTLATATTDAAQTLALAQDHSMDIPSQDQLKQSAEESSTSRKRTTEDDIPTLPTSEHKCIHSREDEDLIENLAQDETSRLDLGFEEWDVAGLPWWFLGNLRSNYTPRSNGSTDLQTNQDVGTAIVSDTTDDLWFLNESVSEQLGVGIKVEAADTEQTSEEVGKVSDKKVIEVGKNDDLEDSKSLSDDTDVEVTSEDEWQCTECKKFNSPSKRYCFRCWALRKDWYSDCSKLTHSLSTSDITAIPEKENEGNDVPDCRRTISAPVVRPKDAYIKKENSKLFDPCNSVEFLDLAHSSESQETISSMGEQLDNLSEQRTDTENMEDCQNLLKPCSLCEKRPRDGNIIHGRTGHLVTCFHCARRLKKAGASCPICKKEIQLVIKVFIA
# Target sequence (Q00987 whole entry, looked up): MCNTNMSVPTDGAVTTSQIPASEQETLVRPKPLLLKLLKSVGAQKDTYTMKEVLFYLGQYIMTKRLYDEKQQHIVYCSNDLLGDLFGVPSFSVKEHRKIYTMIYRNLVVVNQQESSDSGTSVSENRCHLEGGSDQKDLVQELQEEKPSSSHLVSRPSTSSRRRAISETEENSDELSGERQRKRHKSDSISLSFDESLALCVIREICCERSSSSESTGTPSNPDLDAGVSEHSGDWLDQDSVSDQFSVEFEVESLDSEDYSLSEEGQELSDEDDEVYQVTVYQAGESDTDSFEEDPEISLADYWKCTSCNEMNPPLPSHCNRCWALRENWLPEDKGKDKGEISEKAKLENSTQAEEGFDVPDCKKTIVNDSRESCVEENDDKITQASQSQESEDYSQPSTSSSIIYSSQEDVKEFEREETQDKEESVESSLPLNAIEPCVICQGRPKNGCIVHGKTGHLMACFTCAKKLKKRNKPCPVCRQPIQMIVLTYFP
# Gli-Sufu block = Gli-Sufu pathway antagonists, primary screen, luciferase luminescence, Sufu-KO-LIGHT cells, uHTS; Sufu-KO-LIGHT fibroblasts, Gli luciferase reporter luminescence; inhibition, % at 5 µM; actives 0.74% (n = 340,000);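 active = inhibition above about 55%, limit read from the data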;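 note: 0% = DMSO-treated cells and 100% = wells with medium but no cells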
# MPTP inh = mitochondrial permeability transition pore inhibitors, primary screen, biochemical, isolated mouse mitochondria, absorbance | Ca2+ swelling absorbance, 30 min | inhibition, % at 10 µM | actives 1.4% (n = 360,000) | AID 602449, 2012;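 active = inhibition of 50% or more, scaled per plate between neutral and stimulator controls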;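 note: 0% = DMSO wells given calcium and 100% = 1 mM EGTA wells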
# Beta cell apopt = inhibitors of cytokine-induced beta cell apoptosis, primary screen, luminescence; AID 435005, 2010; INS-1E cytokine-induced death, ATP luminescence, 48 h; percent of positive-control rescue, neutral wells zero; protection from apoptosis, % (test concentration not listed); actives 0.8% (n = 300,000);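 active = Every replicate reaches about 75%, or at least half do and their mean reaches it too, limit read from the data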;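 note: 0% = cytokine-treated negative control wells and 100% = positive control rescue; higher means more ATP so stronger rescue from cytokine killing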
# NR3A LBD binder = binders of NR3A ligand-binding domain, primary screen, biophysical, differential scanning fluorimetry, uHTS | Glutamate receptor ionotropic, NMDA 3A (GRIN3A) ligand-binding domain | AID 1259313, 2017 | NR3A LBD differential scanning fluorimetry, Tm shift; 0% = protein alone, 100% = glycine-bound protein | Tm shift relative to glycine control, % at 25 µM | actives 2.5% (n = 340,000);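 active = melting temperature shift of at least 10% of the positive control shift, at one fixed dose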
# Mdm2 MdmX conf = Mdm2-MdmX complex disruptors, retested hits, confirmation, luminescence, single concentration; shares compounds with Mdm2 MdmX PPI; Mdm2-MdmX binding, luminescent assay; inhibition, % at 8 µM; actives 55% (n = 10,000); AID 489028, 2010; in the data active = inhibition above about 40%
# Full FLuc ctr = full-length luciferase signal inhibition, confirmation, counter-screen for Mdm2/MdmX interaction inhibitor project, cell-based, single concentration, SaOS-2; shares compounds with Mdm2 MdmX PPI; SaOS-2 full-length luciferase counterscreen, luminescence; inhibition, % at 8 µM; actives 77% (n = 6,200);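 active = mean inhibition at 8 µM reaching about 37%, which flags the compound as non-specific, limit read from the data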;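 note: p53-null SaOS-2 cells with luciferase driven by a doxycycline-inducible promoter; compound on cells about two nights before reading with doxycycline added after day one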
# Numbers without * were called inactive; . = no result shown.
SMILES,CSC inhib,Mdm2 MdmX PPI,Gli-Sufu block,MPTP inh,Beta cell apopt,NR3A LBD binder,Mdm2 MdmX conf,others
CCCNC(=O)C[C@@H]1CC[C@H]2NC[C@H](O)COC[C@@H]2O1,.,.,.,1.8,.,.,.,
Cc1cc(-n2c(SCC(=O)NCc3cccs3)nc3n[nH]c(C)c3c2=N)ccc1Cl,-6.2,65.6*,15.5,2.6,30.9,4.3,12.3,
COCCNC(=O)c1ccc(CSc2nc3ccccc3s2)cc1,12.9,1.2,-33.5,0.0,2.4,0.1,.,
O=C(NCCCC(NC(=O)OCc1ccccc1)C(=O)O)OCc1ccccc1 (centres undefined),-12.0,6.6,-4.1,0.5,-1.8,1.8,.,
Cc1ccc(SCc2c(C(=O)N/N=C/c3ccco3)nnn2-c2nonc2N)cc1,.,.,.,0.4,.,.,.,
COC(=O)N(C)C[C@@H]1OCc2cnnn2CCCC(=O)N([C@@H](C)CO)C[C@H]1C,.,.,.,0.1,.,.,.,
COc1ccc(CCC(=O)NNC(=O)c2cc(Cl)ccc2OC)cc1,-1.5,0.6,-28.8,0.3,-1.5,0.1,.,
CCN1CCN(CCNC(=O)C2CCN(Cc3nc(-c4ccc(Cl)cc4)oc3C)CC2)CC1,7.9,99.2*,.,.,4.2,.,52.7*,Full FLuc ctr=37.4*
Cc1cc(=O)n2[nH]c(C)c(-c3ccccc3)c2n1,-14.4,28.3,-2.3,-0.1,-11.1,1.8,.,
CN(C)C(=O)CCc1ccc2c3c([nH]c2c1)[C@]1(CCC2CCCC2)[C@@H](C(=O)N2CCOCC2)C[C@H](CC(=O)NCC24CC5CC(CC(C5)C2)C4)C(=O)N1CC3,.,70.0*,-5.7,-4.9,.,-0.5,63.2*,Full FLuc ctr=43.9*
O=C1Nc2cc(C(=O)NCCCN3CCOCC3)ccc2S/C1=C/c1cccc(Cl)c1,8.0,73.3*,5.1,1.8,5.7,-7.5,2.0,
O=C(CN1CCN(S(=O)(=O)c2ccc(Br)cc2)CC1)N/N=C/c1cc([N+](=O)[O-])ccc1Cl,-3.9,9.7,-1.7,1.5,-1.8,-3.7,.,
Cn1nc(C(F)(F)F)c(-c2cccc(C(F)(F)F)c2)c1NC(=O)c1ccco1,5.3,-3.7,-3.5,4.5,.,-0.4,.,
Cn1c2ccccc2c(=O)c2c(=O)n(-c3ccccc3)c(C3CCCCC3)nc21,-6.8,-13.7,22.2,2.3,9.1,-6.9,.,
COCCn1c(C)cc(C(=O)CSc2nnc(C)s2)c1C,-22.6,51.7*,19.2,-4.0,-5.4,2.8,61.5*,Full FLuc ctr=47.7*
C/C(=N/NS(=O)(=O)c1ccc(C)cc1C)c1ccc2c(c1)OCO2,3.1,4.1,3.7,2.0,0.6,0.1,.,
N#Cc1c(N)n(CCCN2CCOCC2)c2nc3ccccc3nc12,-9.6,-0.9,-0.8,-1.3,1.1,-7.2,.,
CSc1nc2sc(-c3ccccc3)cc2c(=O)n1N,31.4,68.2*,-119.6,-1.9,59.9,-2.1,40.5*,Full FLuc ctr=164.1*
CC1(C(=O)NS(=O)(=O)c2cccc(C#N)c2)CCN1C(=O)C/C=C/c1ccccc1 (centres undefined),.,.,.,-1.8,.,.,.,
CCCC(CCC)C(=O)Nc1ccc2c(c1)N(C(=O)CCN1CCN(C)CC1)c1ccccc1CC2,-19.1,24.7,21.1,-1.4,3.2,-0.6,.,
O=C(O)c1c2c(nc3ccccc13)/C(=C/c1cccc([N+](=O)[O-])c1)CCC2,7.3,.,-22.2,2.0,-9.0,4.4,.,
O=C(Nc1nc(-c2cccnc2)cs1)c1ccccc1Cl,-0.7,7.3,-4.4,1.5,-1.4,0.0,.,
O=C(NCc1ccccn1)Nc1cccc([N+](=O)[O-])c1,-14.9,24.4,3.3,0.6,-7.5,2.9,.,
CCOC(=O)c1c(NC(=S)NC(=O)c2cnn(CC)c2)sc2c1CCC(C)C2 (centres undefined),-1.9,54.1*,-1.2,-0.2,-5.5,-1.6,7.8,
Cc1sc(NC(=O)CSc2nnc(COc3ccc(Cl)cc3)n2C)c(C#N)c1C,6.0,51.8*,7.4,2.4,2.7,-8.1,34.0,
SMILES,CSC inhib,Mdm2 MdmX PPI,Gli-Sufu block,MPTP inh,Beta cell apopt,NR3A LBD binder,Mdm2 MdmX conf,others
CC1(C)OC(=O)C2=C(C[C@@H](CCc3ccccc3)O[C@H]2C2CCCC2)O1,.,.,.,0.6,.,.,.,
COC(=O)N1C(=O)[C@@](c2ccc(OC)cc2)(C(C)C)N1C(=O)OC,9.8,50.8*,5.7,0.6,-8.0,0.6,27.9,
Cc1cc(-c2csc(Nc3ccccn3)n2)ccc1F,36.0,-134.6,-27.1,1.7,4.9,-4.6,.,
COc1ccc2nc(C)cc(SCC(=O)N/N=C/c3ccccc3)c2c1,4.2,2.8,7.5,3.0,-16.4,-2.6,.,
O=C(Nc1ccc(NC(=O)c2sc3ccccc3c2Cl)cc1Cl)c1ccco1,7.5,89.1*,6.2,-1.0,0.7,-0.5,22.9,
N#CC1=C(N)Oc2c(ccc3cccnc23)C1c1ccccc1 (centres undefined),38.6,74.7*,-5.8,-1.3,97.2*,-0.4,57.9*,Full FLuc ctr=53.7*
CCOC(=O)c1c(C)n(-c2ccc(OC)cc2)c2ccc(O)c(CN(C)C)c12,10.6,63.7*,15.8,7.5,10.1,1.1,43.9*,Full FLuc ctr=53.7*
CC(=O)Nc1sc(N/N=C\c2ccccc2Cl)nc1-c1cccs1,-7.1,50.5*,17.4,1.0,1.1,-16.5,60.8*,Full FLuc ctr=96.5*
COC(=O)[C@@]12CCCCN1[C@H](c1ccc(-c3ccc(F)cc3)cc1)[C@H]1C(=O)N(C)C(=O)[C@H]12,.,63.6*,-3.5,-2.0,-5.6,-1.6,46.2*,Full FLuc ctr=48.4*
CCOC(=O)C1=CN(Cc2cccc(F)c2)S(=O)(=O)NC1CCc1ccccc1 (centres undefined),.,60.8*,-2.6,4.0,.,-4.7,29.1,Full FLuc ctr=47.0*
COc1ccc2sc(-c3ccccc3OC)c(-c3ccc(OCCN(C)C)cc3)c2c1,.,11.1,1.8,-1.6,.,-0.7,.,
Cc1ccc(/C=N/NC(=O)c2cc(-c3ccc(C)o3)[nH]n2)cc1,-0.5,50.1*,27.8,3.8,.,34.5*,54.4*,Full FLuc ctr=50.3*
N/C(=N\OC(=O)c1csnn1)c1ccc(C(F)(F)F)cc1,-4.8,-34.9,9.0,2.1,-4.9,-0.6,.,
CCCCNC(=O)C1(C)CCN1C(=O)c1ccc(OC)c(F)c1 (centres undefined),.,.,.,-1.0,.,.,.,
COC(=O)C(=Cc1ccc(OCc2ccc([N+](=O)[O-])cc2)c(OC)c1)C(=O)OC,.,91.7*,-19.7,-2.9,-8.8,-0.1,8.2,
COc1ccc(NC(=O)Cn2nnc(C(=O)Nc3ccc(F)c(Cl)c3)c2N)cc1OC,-4.8,66.0*,11.6,0.5,.,77.5*,31.3,

# Screens deposited in PubChem BioAssay by several laboratories.
